Sampled rows, rich in hits. Any-hit rate of the full collection: about 2.6%.
PfM18AAP inh – PfM18AAP enzyme inhibition. inhibition, % at 7.35 µM. recombinant PfM18AAP, H-Glu-NHMec fluorogenic cleavage. 290,000 tested, 1.2% active;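 active means inhibition above the campaign mean inhibition over all tested compounds plus 3 SD, cut at about 28% in these data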;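 further: 0% = plate median of test compound wells and 100% = 2 mM ZnCl2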
Exocytosis inh – lytic granule exocytosis inhibition | TALL-104 LAMP-1 surface exposure, flow cytometry; cells stimulated with thapsigargin and PMA | inhibition, % at 10 µM | AID 651702 | 360,000 tested, 0.66% active;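 active means inhibition above about 55%, limit read from the data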
Platelet DG rel – platelet dense granule release activity | 300,000 tested, 0.22% active | human platelet-rich plasma, SFLLRN dense granule ATP release, luminescence | inhibition, %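 (compounds screened at 7.5 µM in platelet-rich plasma)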 | AID 1663;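 active means mean replicate score, as percent of positive control, at or above 50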
Rce1 inh – yeast Ras-converting enzyme inhibition; yeast membranes, quenched prenylated peptide cleavage fluorescence; Q03530; 290,000 tested, 0.27% active; AID 2563; calls only;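 active means fall in fluorescence gain of 50% or more versus controls, with final raw signal at or below 3038400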;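 further: plate controls were neutral control wells for no effect and wells lacking membranes for full effect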
ABHD5-PLIN5 inh – inhibitors of human ABHD5-perilipin-5 interaction | Q00G26+Q8WTS1 | 360,000 tested, 0.78% active | AID 602281 | Split G. princeps luciferase complementation, luminescence, 4 h | inhibition, % at 4 µM;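 active means inhibition above the mean inhibition across every tested compound plus 3 SD, cut at about 22% in these data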;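 further: 0% = DMSO only wells and the 100% control is not disclosed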
Target sequence (Q00G26 whole entry, looked up): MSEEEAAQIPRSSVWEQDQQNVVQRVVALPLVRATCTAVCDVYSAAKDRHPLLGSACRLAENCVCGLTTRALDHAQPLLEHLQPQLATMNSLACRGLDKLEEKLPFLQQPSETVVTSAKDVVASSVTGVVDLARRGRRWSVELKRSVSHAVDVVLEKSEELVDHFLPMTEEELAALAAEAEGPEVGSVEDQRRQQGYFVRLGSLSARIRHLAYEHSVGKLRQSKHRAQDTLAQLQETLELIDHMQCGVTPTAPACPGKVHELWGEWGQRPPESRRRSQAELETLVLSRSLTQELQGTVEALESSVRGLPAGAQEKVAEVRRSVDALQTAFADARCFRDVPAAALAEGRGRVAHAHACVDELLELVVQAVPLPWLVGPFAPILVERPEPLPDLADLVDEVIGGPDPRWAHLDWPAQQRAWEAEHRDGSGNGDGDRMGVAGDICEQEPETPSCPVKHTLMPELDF
Target sequence (Q8WTS1 whole entry, looked up): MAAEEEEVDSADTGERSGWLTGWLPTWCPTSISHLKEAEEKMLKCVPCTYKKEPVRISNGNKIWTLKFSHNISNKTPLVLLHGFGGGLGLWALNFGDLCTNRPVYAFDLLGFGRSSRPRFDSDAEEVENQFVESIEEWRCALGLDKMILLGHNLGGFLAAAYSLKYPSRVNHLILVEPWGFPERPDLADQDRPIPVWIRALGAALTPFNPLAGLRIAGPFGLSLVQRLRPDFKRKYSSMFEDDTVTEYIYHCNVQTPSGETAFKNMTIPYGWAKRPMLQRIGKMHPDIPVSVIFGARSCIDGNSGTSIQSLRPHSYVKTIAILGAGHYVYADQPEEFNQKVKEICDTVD
An asterisk follows results filed as active; i = inactive; . = no result given; + = active, no number.

SMILES	PfM18AAP inh	Exocytosis inh	Platelet DG rel	Rce1 inh	ABHD5-PLIN5 inh
COc1ccc(-c2nc3ncccc3o2)cc1NC(=O)c1ccco1	6	-13	-5	+	-3
CCCCn1c(=O)[nH]c(=O)c2c1nc(-c1ccc(OC)c(Br)c1)n2CC(C)C	2	37	6	+	-5
O=C(O)C1C2C=CC(O2)C1C(=O)Nc1ccc(S(=O)(=O)Nc2ccccc2)cc1 (configuration not stated)	-6	102*	.	.	0
COc1ccc(C(=O)Nc2cc(C(=O)c3ccccc3)c(C)oc2=O)cc1	-33	45	8	i	37*
Cc1nnc(N2C(=O)C(O)=C(C(=O)c3ccco3)C2c2ccc(C(C)(C)C)cc2)s1 (configuration not stated)	-4	0	52*	i	-3
COc1ccc(/C=C(\NC(=O)c2ccccc2)C(=O)NCC2CCCO2)cc1 (configuration not stated)	-13	-6	3	i	-5
O=C(C1=C(O)C(=O)N(CCN2CCOCC2)C1c1cccnc1)c1cc2ccccc2o1 (configuration not stated)	-7	-2	.	.	-5
C=CCn1c(SCCOc2ccc(OC)cc2)nnc1C(C)NC(=O)Cc1ccc(OC)cc1 (configuration not stated)	-8	1	20	.	2
NS(=O)(=O)c1ccc(NC(=S)NC(=O)c2ccc(Br)o2)cc1	9	-2	-4	i	3
Cc1ccc(-n2ncc3c(=O)n(CC(=O)N(C)C)cnc32)cc1C	-4	-4	1	i	-2
COc1ccc(NC(=O)Nc2ccc(OC)c(OC)c2)c([N+](=O)[O-])c1	-1	-2	-12	i	5
Cc1ccc2nc3c(c(N)c2c1)CCN3C	22	-8	7	+	-4
CCCCc1cc(=O)oc2cc(OCC(=O)N3CCOCC3)ccc12	5	-9	5	+	3
CN(C(=O)c1sc2nc(N3CCCC3)c3c(c2c1N)CC(C)(C)OC3)c1ccccc1	24	0	-18	i	-11
OC(COCC(F)(F)C(F)(F)C(F)(F)C(F)F)Cn1c2ccc(Cl)cc2c2cc(Cl)ccc21 (configuration not stated)	-2	0	4	i	0
Cc1ccc(-n2cc[nH]c2=S)c(C)c1	22	-6	-3	i	4
O=c1c(O)c(-c2ccc(O)cc2O)oc2cc(O)cc(O)c12	30*	.	.	.	.
COc1ccc(N=N/C(=C\O)C(=O)c2cccs2)cc1	-4	6	-3	i	9
Cc1cc(C(=O)Nc2ncn(Cc3ccc(F)cc3)n2)ccc1[N+](=O)[O-]	31*	1	0	i	8
COc1cc2cnc(Cl)nc2cc1OC	-6	4	-1	i	-3
COC(=O)[C@]1(Cc2ccccc2)N[C@H](CN(C)C(=O)COc2ccccc2)[C@@H]2C(=O)N(C)C(=O)[C@@H]21	.	-3	.	.	-4
Cc1nnnn1/C(=C\c1ccccc1)C(=O)OCC(=O)Nc1cccc(S(=O)(=O)N(C)C)c1	.	1	.	.	50*
COc1ccc2c(c1)c1ncn(CCN3CCCC3)c(=O)c1n2C	-7	7	-1	+	3
CCC(=O)N1c2ccc(S(=O)(=O)N3CCN(C)CC3)cc2CC1C (configuration not stated)	-1	-5	-4	i	-2
O=C(NNC(=O)c1ccccc1O)c1cccc(Br)c1	30*	-5	-2	i	12
SMILES	PfM18AAP inh	Exocytosis inh	Platelet DG rel	Rce1 inh	ABHD5-PLIN5 inh
CCOC(=O)c1csc(-c2ccc(OC)c(OC)c2)n1	11	-2	0	.	2
Oc1ccc(-c2nc3ncccn3c2Nc2ccc3c(c2)OCO3)cc1	17	-1	4	i	-1
Cc1c(/C=N/Nc2nc3ccccc3[nH]2)c2ccccc2n1C	14	85*	5	i	13
CCOc1cc(C(c2c(C)[nH][nH]c2=O)c2c(C)[nH][nH]c2=O)cc(Br)c1OC	30*	1	13	i	-7
CCN(CC)CCN(C(=O)c1ccc2ccccc2c1)c1nc2cc3c(cc2s1)OCO3	-5	4	-11	+	6
CCCCCCCCCCC[N+](C)(C)CC/C=C1/c2ccccc2Sc2ccc(Cl)cc21	0	-9	13	+	8
COc1cc(/C=C2\SC(=S)N(CCC(=O)Nc3cccc(O)c3)C2=O)cc(OC)c1OC	12	85*	8	i	-1
COc1ccc(-c2cc(N3CCN(CCO)CC3)n3nccc3n2)cc1	.	-8	.	.	-2
Cc1ccc(-c2nc(Nc3ccc(N4CCOCC4)cc3)c3ccccc3n2)cc1	2	-5	8	+	4

Screening results (PubChem BioAssay)
